# Shown are actives, neighbours in structure and some others; about 4.2% of the full set was active somewhere.
# Wnt bcat act: Wnt/beta-catenin pathway activators, primary screen, cell-based, plate reader, single point; Wnt/beta-catenin reporter cell assay, activator; activation, % at 9.35 µM; 300,000 tested, 1.2% active; in the data active = activation above about 30%, passing the limit was not always enough; inconclusive = no clear call, values can overlap the other calls;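 note: 0% = neutral control wells and 100% = positive control wells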
# MITF act: activators of MITF-driven TRPM1 promoter reporter, primary screen, cell-based, SK-MEL-5, luciferase, single point; 300,000 tested, 0.75% active; SK-MEL-5 TRPM1-promoter luciferase, 24 h; % of positive control, neutral wells = 0; activation, % at 12.5 µM;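 active = mean activation of at least 80% with every replicate also reaching 80%; inconclusive = mean reaches 80% but some replicate falls short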;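 note: 0% = neutral control wells and 100% = parthenolide positive control wells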
# esBAF inh: Bmi1 luciferase reporter increase in mESCs, primary screen, esBAF inhibitor project, mouse ES cells, Bmi1 luciferase knock-in, single point; 24 h; 100% = twice the neutral-well signal; reporter increase, % at 12.5 µM; 350,000 tested, 2% active; AID 602393, 2012; in the data active = activation above about 40%; inconclusive = no clear call, values can overlap the other calls;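 note: 0% = median of the plate's neutral control wells and 100% = double that signal; a rise in the Bmi1 reporter signal indicates esBAF inhibition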
# FXN GAA850 act: FXN promoter activators, primary screen, cell-based, luciferase luminescence, HEK293 lucGAA850 | 360,000 tested, 0.56% active | activation, % at 6 µM | HEK293 lucGAA850 FXN promoter luciferase reporter, 24 h; percent of 10 µM SAHA response;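 active = activation above the average of all compounds screened plus 3 SD, cutoff fixed separately per campaign, cut at about 7.5% in these data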;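 note: 0% = DMSO wells and 100% = 10 µM SAHA wells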
# AHR act: AHR activators, primary screen, cell-based, luminescence, luciferase reporter, human; 320,000 tested, 2.5% active; AHR-responsive luciferase reporter cells; activation, % at 5 µM; Aryl hydrocarbon receptor (Homo sapiens), P35869; in the data active = activation above about 47%;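 note: 0% = vehicle wells and 100% = reference agonist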
# Target sequence (P35869 whole entry, looked up): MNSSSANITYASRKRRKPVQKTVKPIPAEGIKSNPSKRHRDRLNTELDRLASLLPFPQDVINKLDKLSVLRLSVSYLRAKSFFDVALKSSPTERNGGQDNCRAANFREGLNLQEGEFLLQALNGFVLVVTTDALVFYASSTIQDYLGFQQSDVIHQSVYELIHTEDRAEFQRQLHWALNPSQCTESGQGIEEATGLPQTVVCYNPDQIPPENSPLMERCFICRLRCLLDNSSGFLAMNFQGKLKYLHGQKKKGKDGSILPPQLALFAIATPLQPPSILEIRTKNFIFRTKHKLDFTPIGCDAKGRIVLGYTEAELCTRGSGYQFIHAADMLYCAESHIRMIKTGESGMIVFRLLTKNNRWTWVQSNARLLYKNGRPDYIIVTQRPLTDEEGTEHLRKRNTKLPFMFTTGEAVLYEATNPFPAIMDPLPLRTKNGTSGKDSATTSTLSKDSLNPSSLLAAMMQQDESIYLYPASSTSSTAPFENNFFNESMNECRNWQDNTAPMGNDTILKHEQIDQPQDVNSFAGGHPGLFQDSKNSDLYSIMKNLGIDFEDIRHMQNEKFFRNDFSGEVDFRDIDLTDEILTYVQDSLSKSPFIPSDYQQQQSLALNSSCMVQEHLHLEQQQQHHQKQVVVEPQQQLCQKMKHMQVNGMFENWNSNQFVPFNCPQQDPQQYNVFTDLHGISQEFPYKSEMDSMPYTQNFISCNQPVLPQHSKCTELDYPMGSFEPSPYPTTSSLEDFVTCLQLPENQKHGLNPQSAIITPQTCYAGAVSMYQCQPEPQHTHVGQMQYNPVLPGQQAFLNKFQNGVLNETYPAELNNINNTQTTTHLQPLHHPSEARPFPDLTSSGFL
# The depositor's hits bear a star; ? = inconclusive; . = not tested or not shown.
SMILES,Wnt bcat act,MITF act,esBAF inh,FXN GAA850 act,AHR act
COCC(=O)Nc1ccc2c(c1)[C@H]1C[C@@H](CC(=O)NCc3cccnc3)O[C@@H](CO)[C@H]1O2,.,.,3,.,.
CCCNC(=O)C[C@H]1CC[C@@H]2[C@H](COc3ccc(NC(=O)C4CCOCC4)cc3C(=O)N2C)O1,.,.,-3,.,.
O=C(Nc1nn[nH]n1)c1cccc(Oc2ccccc2)c1,.,18,-2,-2,0
CN(CCc1ccccn1)c1ccccc1,11,71,48*,5,.
O=C(NN1C(=O)c2cc(Br)ccc2NC1c1ccccc1Cl)c1ccncc1 (configuration not stated),-2,-15,.,2,49*
O=C(C[C@H]1CC[C@@H](NS(=O)(=O)c2ccc(F)cc2)[C@@H](CO)O1)NC1CCCCC1,.,.,5,.,.
COc1cccc(NC(=O)CNC(=O)N2CC(=O)Nc3ccccc32)c1,6,31,44*,1,44
CCN1c2ccccc2-c2nc3ccccc3n2C1c1ccncc1 (configuration not stated),.,-3,5,-2,11
C[C@H]1CN([C@@H](C)CO)C(=O)Cc2cc(NC(=O)C3CCCCC3)ccc2O[C@H]1CN(C)C(=O)Nc1cccc2ccccc12,.,.,-1,.,.
Oc1c(N=NC(=S)Nc2ccccc2F)c2ccccc2n1Cc1ccccc1Cl,0,-10,-8,1,14
Cc1cc(O)ccc1N/C=C(\C#N)c1nc2ccccc2o1,-1,-11,.,6,54*
O=C(C[C@@H]1CC[C@H]2[C@@H](COC[C@H](O)CN2CCC(F)(F)F)O1)NCC1CCCCC1,.,.,-6,.,.
Cc1ccc(S(=O)(=O)N2CCN(C(=O)c3ccc4ccccc4n3)CC2)c(C)c1,12,39,58*,4,26
COc1ccc2[nH]c(=O)c(CNc3ccccc3)cc2c1,28,17,85*,6,3
COCCNC(=O)C[C@@H]1CC[C@@H]2[C@H](COc3ccc(NC(=O)C4CCOCC4)cc3C(=O)N2C)O1,.,.,-8,.,.
Cc1nnc(NC(=O)CSc2ccc3nnc(-c4ccccn4)n3n2)s1,-1,-2,.,1,0
Fc1ccc(-c2csc(Nc3ccccn3)n2)c(F)c1,-3,14,16,6,78*
N#C/C(=N\Nc1cccc(F)c1)C(=N)N1CCCCCC1,13,?,.,5,28
Cc1cccc(NC(=O)c2c(O)c3ccccc3[nH]c2=O)c1,41*,106*,49*,5,6
C[C@@H]1CN([C@H](C)CO)C(=O)c2cc(NC(=O)Cn3cnnn3)ccc2O[C@@H]1CN(C)S(=O)(=O)c1cccs1,.,.,1,.,.
COc1cccc(N=NC2C(=O)N(C(N)=S)N=C2C)c1 (configuration not stated),-1,18,.,5,23
O=C(N/N=C/c1sc(=O)n(-c2ccccc2)c1Cl)c1ccccc1,75*,60,.,2,1
Cc1cc(/C=C(\C#N)C(=O)NCc2cccs2)c(C)n1-c1ccccc1F,52*,65,39,6,44
Cc1ccc2c(c1)COc1c3ccc(C(=O)NC(C)C)cc3nn1-2,46*,89*,84*,3,-8
O=C(Nc1ncccc1O)c1ccc(Oc2ccccc2)cc1,37*,47,-1,4,0
SMILES,Wnt bcat act,MITF act,esBAF inh,FXN GAA850 act,AHR act
Cc1ccc(/C=C/C(=O)Nc2ccc(Oc3ccccc3)cc2)o1,.,7,.,5,-2
CCOc1ccc(OCc2ccc(C(=O)OCc3ccccn3)o2)cc1,33*,5,.,3,-3
CCOC(=O)c1sc(=NC(=O)c2cccc(Br)c2)n(C)c1C,2,73,71*,2,6
CCOC(=O)c1[nH]c2ccccc2c1NC(C)=O,-2,.,3,0,33
CCOC(=O)c1ccc(-n2ncc(C(=O)OCC)c2N)cc1,0,0,21,0,6
Cc1noc(C)c1S(=O)(=O)Nc1ccc2c(c1)C(=O)N([C@H](C)CO)C[C@H](C)[C@@H](CN(C)S(=O)(=O)c1ccc(F)cc1)OCCCC[C@@H](C)O2,.,.,5,.,.
O=C(COc1ncnc2ccc(Br)cc12)Nc1ccc(N2CCOCC2)cc1,-4,-2,.,-1,21
C[C@H](CO)N1C[C@H](C)[C@H](CN(C)Cc2ccc3c(c2)OCO3)Oc2ccc(NC(=O)CCC(F)(F)F)cc2C1=O,.,.,-6,.,.
Cc1ccc2cccc(NC(=S)NC(=O)c3ccccc3)c2n1,5,.,17,6,56*
COC(=O)c1[nH]c2ccc(Br)cc2c1NC(=O)CN1CCCc2ccccc21,-8,-23,.,0,48*
C#CCN1C(=O)S/C(=C\c2ccc(N3CCOCC3)cc2C)C1=O,56*,72,.,7,-6
COc1ccccc1C(=O)Nc1ccc(Br)cc1C,37*,40,39,4,37
O=C(NNC1=Nc2ccccc2SC1)c1cccc([N+](=O)[O-])c1,-3,.,1,-2,49*
Cc1ccc(SC[C@H](CC(C)C)N2CCN(CCc3ccccc3)CCC2=O)cc1,6,63,19,3,.
C[C@H]1CN([C@@H](C)CO)S(=O)(=O)c2ccc(-c3ccncc3)cc2O[C@H]1CN(C)Cc1cccnc1,.,.,-5,.,.
CO[C@H]1CN(C)C(=O)c2ccc(NC(=O)CC(F)(F)F)cc2OC[C@@H](C)N(S(=O)(=O)c2cn(C)cn2)C[C@@H]1C,.,.,3,.,.
COCC(=O)Nc1ccc2c(c1)[C@H]1C[C@@H](CC(=O)NCc3ccccc3)O[C@@H](CO)[C@H]1O2,.,.,-1,.,.
CC(=O)c1cccc(NC(=O)c2cc3ccccn3n2)c1,?,.,54*,3,15
Cc1ccc(-c2nc(-c3ccncc3)no2)cc1,33*,23,1,4,.
O=C(NCc1ccc2c(c1)OCO2)c1ccc(S(=O)(=O)C(F)F)cc1,-2,15,-4,1,5
O=C(Nc1ccccc1F)N[C@H]1CC[C@H](CCNC(=O)C2CCCCC2)O[C@H]1CO,.,.,-1,.,.
COC(=O)CSc1nc2ncc(Cl)cc2[nH]1,.,-12,-2,-1,2
C/C(=N\NC(=O)c1ccc(Br)cc1)c1ccccc1,.,54,47*,7,5
O=C(NC1CCCCC1)c1cc(-c2ccccc2O)on1,22,124*,83*,5,-8
Cc1ccc2[nH]c3c(NCc4ccco4)ncnc3c2c1,-1,13,-5,-2,57*
O=C(Nc1ccc2c(c1)OC1(CCCC1)O2)C1CC1,.,37,42*,0,11
O=C(CS(=O)(=O)c1ccccc1)Nc1nc2ccccc2s1,11,4,41*,-1,26
C[C@H]1CN([C@@H](C)CO)C(=O)c2c(c3ccccc3n2C)-c2ccccc2CO[C@H]1CN(C)S(=O)(=O)c1ccccc1C#N,.,.,-1,.,.
